# KB-3-1 cytotox – kills parental KB-3-1 adenocarcinoma cells; KB-3-1 viability, CellTiter-Glo ATP luminescence, 72 h; Potency, µM (doses to about 46.1 µM), actives largely listed as cytotoxic; 1.4% of 400,000 active; AID 1347075; note: % is set by controls: 0 for no effect and ±100 for the full control effect; nearly all actives have a fitted effect of over 60% in size
#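 Here the drug-naive KB-3-1 line serves as comparator for MDR sub-line selectivity; cells received compound titrations, 72 h at 37 °C, then CellTiter-Glo readout.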
# KB-V1 cytotox – kills drug-selected multidrug resistant KB-V1 cells. Potency, µM (highest dose often 46.1 µM), actives largely listed as cytotoxic. 3.4% of 400,000 active. KB-V1 MDR cells viability, CellTiter-Glo, 72 h. AID 1347076; note: % is set by controls: 0 for no effect and ±100 for the full control effect; nearly all actives have a fitted effect of over 60% in size
#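 qHTS viability screen in drug-selected KB-V1 MDR cells: 72 h compound treatment at 37 degrees C, ATP luminescence end point.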
# Gal4-VP16 FLuc – counter-screen for ROR gamma inhibitors: Gal4-VP16 reporter; Drosophila S2 Gal4-VP16 UAS-luciferase, luminescence, 20 h; Potency, µM (titrated, usually from 53.6 µM), for inactives: at the top dose activity, negative = inhibition, most hits filed as inhibitors; 3.5% of 310,000 active; AID 2546;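 note: Gal4-VP16 expression switched on by copper sulfate through the metallothionein promoter; % is set by controls: 0 for no effect and ±100 for the full control effect; nearly all actives have a fitted effect of over 50% in size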
# MCF10A rerep – induces DNA re-replication in MCF 10a normal breast cells. MCF 10A DNA re-replication, Hoechst nuclear intensity, 48 h. Potency, µM (titrated, usually from 46.1 µM), inactives show at the top dose activity, positive = re-replication, usual class: activators. 2.9% of 350,000 active; note: % of control where 0% means no effect; nearly all actives have a fitted effect of over 50% in size
# RORg inh – blocks mouse ROR gamma transcriptional activity; P51450; Drosophila S2 Gal4-RORgamma UAS-luciferase reporter, 20 h; Potency, µM (titrated, usually from 53.6 µM), inactives show at the highest dose activity change, negative = inhibition, hits mostly inhibitors; 5.4% of 310,000 active; note: % is set by controls: 0 for no effect and ±100 for the full control effect; nearly all actives have a fitted effect of over 60% in size
# Target sequence (P51450 whole entry, looked up, the tested form may be a part): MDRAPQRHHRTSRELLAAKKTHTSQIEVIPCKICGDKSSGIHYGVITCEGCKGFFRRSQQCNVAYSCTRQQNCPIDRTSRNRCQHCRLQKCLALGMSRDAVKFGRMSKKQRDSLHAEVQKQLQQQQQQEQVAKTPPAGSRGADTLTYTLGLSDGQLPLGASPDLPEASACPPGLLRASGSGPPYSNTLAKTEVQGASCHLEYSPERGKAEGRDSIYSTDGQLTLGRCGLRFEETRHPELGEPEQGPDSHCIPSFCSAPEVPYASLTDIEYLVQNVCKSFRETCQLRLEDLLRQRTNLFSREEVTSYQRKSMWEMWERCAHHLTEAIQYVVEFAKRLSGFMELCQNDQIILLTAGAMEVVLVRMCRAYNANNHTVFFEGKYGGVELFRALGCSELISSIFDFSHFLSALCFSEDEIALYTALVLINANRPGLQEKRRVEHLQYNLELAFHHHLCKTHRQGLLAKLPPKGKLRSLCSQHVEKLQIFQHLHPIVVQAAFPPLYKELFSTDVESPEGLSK
#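 ROR gamma transcriptional activity was tracked as Gal4-UAS luciferase output in stably transfected Drosophila Schneider cells, with compound added 1 hr before 700 uM copper sulfate induction and a 20 hr ambient-temperature incubation.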
# SW480 rerep – DNA re-replication induction in SW480 cells | SW480 DNA re-replication, Hoechst DNA content imaging, 48 h | Potency, µM (series often up to 46.1 µM), for the others: at the highest dose re-replication activation, hits mostly activators | 1.8% of 340,000 active; note: % of control where 0% means no effect; nearly all actives have a fitted effect of over 55% in size
#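 DNA re-replication was detected as more nuclei of elevated Hoechst intensity after 48 hr exposure to compound (23 nL pinned per well of 250 cells).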
# An asterisk follows results filed as active; i = inactive; u = inconclusive; x = no result given; [ ] = dose if it differs, or a comment. Only some compounds are listed: those with a hit (about 10% of all), similar ones and a draw of the others. Calls come from the whole dose curve; as a rule, active = well fitted curve in the direction sought with a large enough effect; inconclusive = small, poorly fitted or top-dose-only effect, or another doubt; inactive = no such curve, though single readings can be large; an effect the other way counts as inactive or inconclusive. Potency is the fitted concentration of half-maximal effect.
SMILES,KB-3-1 cytotox,KB-V1 cytotox,Gal4-VP16 FLuc,MCF10A rerep,RORg inh,SW480 rerep
COc1cc(C(=O)N2CCN=C2c2ccccc2)cc(OC)c1OC,i,i,0%,-1%,6%,2%
CN(C)CCCN(C(=O)c1ccc2c(c1)CCCC2)c1nc2cc3c(cc2s1)OCO3,u,i,-27%,16µM*,-27%,u
Cc1oc2ccc(O)c(CN3CCCC3)c2c1C(=O)Nc1ccc(C(C)C)cc1,i,i,x,x,x,x
O=c1c2ccccc2nnn1CSc1ccc2ccccc2n1,i,23µM*,-15%,u,u,65%
Cc1ccc(N2CCN(C(=O)c3cccc([N+](=O)[O-])c3)CC2)cc1Cl,i,i,-26%,-6%,22%,-15%
CN(C)c1oc(-c2ccccc2F)nc1C#N,i,i,-4%,1%,-23%,-12%
Cc1cccc(C)c1NC(=S)N/N=C/c1ccccc1C(=O)O,i,i,-16%,u,u,-5%
CC(C)c1ccc(NC(=O)CSC2=Nc3ccccc3C3=NC(CCC(=O)NCc4cccs4)C(=O)N23)cc1 (configuration not stated),i,i,x,x,x,x
CSc1ccc(/C=C2\C=C(C(O)c3ccc(SC)cc3)c3ccccc32)cc1 (configuration not stated),16µM*,u,x,x,x,x
COc1cccc(/C=C/c2nc(C#N)c(N3CCN(C)CC3)o2)c1,i,i,x,x,x,x
COc1ccc(C=NNc2nc3ccccc3s2)cc1,i,i,x,-12%,x,4%
CC(OC(=O)c1cccnc1Cl)C(=O)Nc1ccc2c(c1)OCCO2 (configuration not stated),i,i,1%,14%,16%,-7%
COc1cccc(Nc2nc(-c3sc(NC(=O)CC(C)C)nc3C)cs2)c1,u,i,18µM*,18%,u,-4%
Cc1c(C(=O)NCCC#N)sc(=O)n1Cc1ccccc1F,i,i,x,x,x,x
O=C(CSc1nnc(-c2ccc(Cl)cc2)n1-c1ccccc1)N/N=C/c1ccccc1C(=O)O,i,i,4%,18%,-1%,u
CCCn1c(SCC(=O)NC2CCCC2)nnc1C(C)C,i,i,1%,0%,-15%,18µM*
OC[C@@H]1CN(Cc2cccs2)C[C@H](n2cnc3c(NCc4ccco4)ncnc32)O1,i,i,x,x,x,x
Cc1ccccc1C(=O)Nc1ccccc1C(=O)NCc1ccccc1,i,21µM*,0%,u,12%,-3%
CC(C)CO/N=C1/C[C@@H](O)[C@@H](O)[C@@H]2[C@@H]3C(=O)N(C4CCCCC4)C(=O)[C@H]3CC[C@H]12,x,x,7%[10 µM],x,12%[10 µM],x
CCOc1ccccc1NC(=O)c1nnn(CC(=O)Nc2ccccc2CC)c1N,i,i,x,x,x,x
CCOc1ccccc1C(=O)N/N=C/c1coc2ccc(Cl)cc2c1=O,u,i,1%,15µM*,-23%,15µM*
Nc1c(-c2nc(-c3cccs3)no2)nnn1-c1cccc(F)c1,i,u,x,x,x,x
Cc1sc(NC(=O)COc2ccccc2)c(C#N)c1-c1ccccc1,i,16µM*,-3%,-3%,15%,-6%
S=c1[nH]nc(-c2ccco2)n1/N=C/C(Cl)=C/c1ccccc1,i,i,11µM*,7.3µM*,4µM*,u
CC(=O)Nc1ccc(Nc2ncnc3c2cnn3-c2ccccc2)cc1,u,u,-11%,24%,24%,-2%
SMILES,KB-3-1 cytotox,KB-V1 cytotox,Gal4-VP16 FLuc,MCF10A rerep,RORg inh,SW480 rerep
Cc1csc(-c2ccc3cc(Cl)cc(Cl)c3n2)n1,i,i,x,x,x,x
COc1cc(NS(=O)(=O)c2ccc(NC(=O)c3ccc(C(C)=O)cc3)cc2)nc(OC)n1,i,i,x,x,x,x
C/C(CC(=O)NC1CCCCC1)=N\NC(=O)c1ccc(Br)cc1,i,i,11µM*,-2%,13µM*,-2%
Cc1snc(SCC(=O)c2ccc(Cl)cc2)c1C#N,i,21µM*,-19%,24%,u,11%
CCOC(=O)c1ccccc1NC(=O)COC(=O)Cc1ccccc1F,i,i,x,0%,x,-4%
CC(C)Oc1cccc(C(=O)NC(=S)Nc2ccc(N3CCN(C)CC3)cc2)c1,i,i,u,11%,5.6µM*,76%
Cn1c(-c2ccc3c(c2)OCO3)cnc1NCc1ccccc1,u,13µM*,-3%,26µM*,-26%,u
Cc1ccccc1C(=O)N1CCN(CCc2ccccn2)CC1,i,i,x,x,x,x
O=C(Nc1c(F)cccc1F)c1cnc(N2CCN(c3ccccn3)CC2)c2ccccc12,u,10µM*,-14%,20%,u,15%
CCC(=O)N1CCN(c2ccc(NC(=O)c3ccc([N+](=O)[O-])o3)cc2)CC1,u,u,-22%,11%,-14%,0%
CCCCN1CCc2c1nc1ccc(Br)cc1c2N,i,21µM*,1%,5%,-3%,1%
COc1ccc(/C=N/Nc2nc(C)cc(-c3ccccc3)n2)cc1OC,i,i,u,u,11µM*,u
Cc1ccc(-n2c(N)c(C(N)=O)sc2=S)c(C)c1,i,i,7%,-7%,-6%,-10%
CCOc1cc(CNC(=O)Cn2ncn3c(cc4cc(F)ccc43)c2=O)cc(OCC)c1OCC,i,i,x,x,x,x
CCCCNC(=O)c1ccc(Cn2c(=S)[nH]c3c([nH]c4ccc(OC)cc43)c2=O)cc1,u,i,18µM*,16µM*,13µM*,u
CCOc1cc(/C=N\NC(=O)Cc2ccccc2)ccc1OCC(=O)Nc1ccc(C)c(C)c1,u,u,-26%,15µM*,17%,-1%
Brc1csc(/C=N/Nc2nc3ccccc3s2)c1,i,i,1.3µM*,u,0.56µM*,11%
CCN(CC)CCNC(=O)c1cc2c(=O)n(C)c3ccccc3c2s1,i,u,-10%,23µM*,-24%,u
COc1c(Br)cc(Br)cc1/C=N/NC(=O)c1cccnc1,16µM*,i,u,u,u,4%
CN1CCN(c2ncc3nc(-c4cc(F)cc(F)c4)c(=O)n(CCC#N)c3n2)CC1,x,x,3%,x,-7%,x
C[C@@H](c1ccccc1)N1C[C@@H](COCc2ccccc2)Oc2cc(N3CC[C@@H](O)C3)ccc2S1(=O)=O,i,i,x,x,x,x
COc1ccc(/C=C/N(CCc2ccc(OC)c(OC)c2)C(=O)C(F)(F)F)cc1,x,x,0%[10 µM],x,9%[10 µM],x

# Assay outcomes (PubChem)
